From ChEMBL document CHEMBL2218924, “A broad activity screen in support of a chemogenomic map for kinase signalling research and drug discovery” (Biochem J, 2013) come the findings set out here.

Chain of Protein kinase C eta type (Homo sapiens) (P24723 whole entry): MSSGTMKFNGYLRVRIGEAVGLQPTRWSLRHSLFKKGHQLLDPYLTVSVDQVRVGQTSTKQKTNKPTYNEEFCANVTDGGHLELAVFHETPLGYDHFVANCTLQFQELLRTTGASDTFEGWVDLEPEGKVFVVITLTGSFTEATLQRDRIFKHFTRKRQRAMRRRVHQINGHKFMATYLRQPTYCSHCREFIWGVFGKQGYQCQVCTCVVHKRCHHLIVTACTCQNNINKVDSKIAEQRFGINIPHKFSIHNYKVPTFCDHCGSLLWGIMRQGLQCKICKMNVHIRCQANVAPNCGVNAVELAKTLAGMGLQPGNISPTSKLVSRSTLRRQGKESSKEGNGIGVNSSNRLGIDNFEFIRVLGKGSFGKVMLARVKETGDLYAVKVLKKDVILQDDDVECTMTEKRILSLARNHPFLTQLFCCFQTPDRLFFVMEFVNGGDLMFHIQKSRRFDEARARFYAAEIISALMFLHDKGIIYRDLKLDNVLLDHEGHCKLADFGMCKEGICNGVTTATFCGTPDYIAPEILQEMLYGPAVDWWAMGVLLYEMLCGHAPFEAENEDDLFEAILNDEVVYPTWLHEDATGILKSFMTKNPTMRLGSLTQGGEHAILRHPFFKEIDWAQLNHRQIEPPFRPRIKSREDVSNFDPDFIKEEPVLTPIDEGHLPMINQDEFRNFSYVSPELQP

The first assay concerns the target Protein kinase C eta type (Homo sapiens) (UniProt P24723). The conditions noted are these: at 1 µM.
`COc1ccc(CNc2nc(N(CCO)CCO)nc3c2ncn3C(C)C)cc1`: the residual activity (usually the signal under treatment as a percentage of the control signal) came out at 83%.
Same read-out and setting: next, `O=Nc1c(-c2c(O)[nH]c3ccccc23)[nH]c2ccccc12`: 91%.
As for `O=c1c2ccccc2[nH]c(=S)n1CCN1CCC(=C(c2ccc(F)cc2)c2ccc(F)cc2)CC1`, the residual activity was 106%.
Still for that read-out and setting: next, `c1ccc(-c2n[nH]cc2-c2ccnc3ccccc23)nc1`: 92%.
Regarding `Cn1nc2c3c(cccc31)C(=O)c1ccccc1-2`, the residual activity is 88%.
Same read-out and setting: next, `CC#CC(=O)Nc1cc2c(Nc3ccc(F)c(Cl)c3)ncnc2cn1`: 90%; `CNc1cc2c(Nc3cccc(Br)c3)ncnc2cn1`: 80%; `NC(=O)c1ccc2[nH]c(-c3ccc(Oc4ccc(Cl)cc4)cc3)nc2c1`: 86%.
For the compound `CCN(CC)CCCCN1c2ccccc2Oc2ccc(Cl)cc21`, the residual activity is 118%.
On the same count and under the same terms, the figure for `CN(C)c1ccc(/C=C2\C(=O)Nc3ccccc32)cc1` is 102%.
The same measure, in the same setting: next, `COc1cc2ncnc(N3CCN(C(=O)Nc4ccc(Oc5ccccc5)cc4)CC3)c2cc1OC`: 98%.
Turning to `Oc1c2ccccc2c2c3c(cccc13)N=N2`, the residual activity amounted to 86%.
As to `CC(=O)c1ccc(N2CCOCC2)cc1O`, the residual activity was 92%.
Same read-out and setting: next, `Oc1ccc(-c2nc(-c3ccc(F)cc3)c(-c3ccncc3)[nH]2)cc1`: 100%; `Cc1ccc(NC2=CC(=O)c3sc(C)nc3C2=O)cc1`: 83%.
Still for that read-out and setting: next, `Cn1cc(/C=C2\C(=O)Nc3ccc(S(N)(=O)=O)cc32)c2ccccc21`: 96%.
Regarding `CC(C)n1cnc2c(NCc3ccccc3)nc(NCCCO)nc21`, the residual activity was 88%.
With `Cc1cncc2cccc(S(=O)(=O)N3CCCN(C(=O)CN)C[C@H]3C)c12`, the residual activity was 27%.
On to `Ic1cccc(CSc2nnc(-c3ccncc3)o2)c1`, for which the residual activity was 59%.
The same measure, in the same setting: next, `O=c1cc(-c2cccc3c2Sc2ccccc2S3)oc(N2CCOCC2)c1`: 107%.
Same read-out and setting: next, `Cc1nc2cc3nc(-c4cccs4)cnc3cc2n1C`: 107%.
With `O=C1c2ccccc2-[n+]2ccc3c([nH]c4ccccc43)c21`, the residual activity was 72%.
Same read-out and setting: next, `COc1cccc(-c2cc(=O)c3ccccc3o2)c1N`: 101%.
The same measure, in the same setting: next, `O=C1NC(=O)c2cc(Nc3ccc(F)cc3)c(Nc3ccc(F)cc3)cc21`: 91%.
The same measure, in the same setting: next, `Cc1nc(-c2ccccc2)c(-c2ccncc2)o1`: 101%; `Cn1cnc2cc3c(Nc4cccc(Br)c4)ncnc3cc21`: 93%.
For `CC[n+]1c(/C=C/N(C)c2ccccc2)n(-c2ccccc2)c2ccc(-c3nc4ccccc4s3)cc21`, the residual activity was 119%.
Turning to `N#C/C(=C(\N)Sc1ccc(N)cc1)c1ccccc1C(F)(F)F`, the residual activity turned out to be 76%.
On the same count and under the same terms, next, `COc1ccc(C(=O)Nc2sc3c(c2C(N)=O)CCCC3)cc1OC`: 98%.
Turning to `CC(C)n1cnc2/c(=N/c3cccc(Cl)c3)nc(NCCO)[nH]c21`, the residual activity came to 87%.
The same measure, in the same setting: the figure for `CO[C@H]1[C@@H](OC)C[C@H](C)[C@@H](OC)C2=CC(=O)C=C(NC(=O)/C(C)=C/C=C/[C@H](OC)[C@@H](OC(N)=O)/C(C)=C/[C@@H]1C)C2=O` is 118%.
On to `O=C1NC(=O)/C(=C\c2ccc3nccnc3c2)S1`, for which the residual activity came to 103%.
Still for that read-out and setting: the figure for `Cc1ccc(S(=O)(=O)/C=C/C#N)cc1` is 80%.
In the case of `O=C1NC(=O)/C(=C/c2ccc3c(c2)OC(F)(F)O3)S1`, the residual activity turned out to be 120%.
Still for that read-out and setting: next, `CCOc1cc2ncnc(Nc3cccc(Br)c3)c2cc1OCC`: 82%.

The target is the same in another assay. The conditions noted are these: at 10 µM.
For `COc1ccc(CNc2nc(N(CCO)CCO)nc3c2ncn3C(C)C)cc1`, the residual activity came out at 83%.
With `O=Nc1c(-c2c(O)[nH]c3ccccc23)[nH]c2ccccc12`, the residual activity came out at 83%.
The same measure, in the same setting: next, `O=c1c2ccccc2[nH]c(=S)n1CCN1CCC(=C(c2ccc(F)cc2)c2ccc(F)cc2)CC1`: 83%.
With `c1ccc(-c2n[nH]cc2-c2ccnc3ccccc23)nc1`, the residual activity came to 77%.
Same read-out and setting: the figure for `Cn1nc2c3c(cccc31)C(=O)c1ccccc1-2` is 89%; for `CC#CC(=O)Nc1cc2c(Nc3ccc(F)c(Cl)c3)ncnc2cn1` it is 84%; for `CNc1cc2c(Nc3cccc(Br)c3)ncnc2cn1` it is 90%.
On the same count and under the same terms, next, `NC(=O)c1ccc2[nH]c(-c3ccc(Oc4ccc(Cl)cc4)cc3)nc2c1`: 80%; `CCN(CC)CCCCN1c2ccccc2Oc2ccc(Cl)cc21`: 98%.
On to `CN(C)c1ccc(/C=C2\C(=O)Nc3ccccc32)cc1`, for which the residual activity is 93%.
With `COc1cc2ncnc(N3CCN(C(=O)Nc4ccc(Oc5ccccc5)cc4)CC3)c2cc1OC`, the residual activity was 74%.
For `Oc1c2ccccc2c2c3c(cccc13)N=N2`, the residual activity was 82%.
Take `CC(=O)c1ccc(N2CCOCC2)cc1O`: the residual activity was 84%.
As to `Oc1ccc(-c2nc(-c3ccc(F)cc3)c(-c3ccncc3)[nH]2)cc1`, the residual activity was found to be 70%.
On the same count and under the same terms, next, `Cc1ccc(NC2=CC(=O)c3sc(C)nc3C2=O)cc1`: 86%; `Cn1cc(/C=C2\C(=O)Nc3ccc(S(N)(=O)=O)cc32)c2ccccc21`: 98%; `CC(C)n1cnc2c(NCc3ccccc3)nc(NCCCO)nc21`: 81%.
Take `Cc1cncc2cccc(S(=O)(=O)N3CCCN(C(=O)CN)C[C@H]3C)c12`: the residual activity turned out to be 4%.
The same measure, in the same setting: the figure for `Ic1cccc(CSc2nnc(-c3ccncc3)o2)c1` is 62%; for `O=c1cc(-c2cccc3c2Sc2ccccc2S3)oc(N2CCOCC2)c1` it is 101%; for `Cc1nc2cc3nc(-c4cccs4)cnc3cc2n1C` it is 111%.
Consider `O=C1c2ccccc2-[n+]2ccc3c([nH]c4ccccc43)c21`, for which the residual activity came to 80%.
For the compound `COc1cccc(-c2cc(=O)c3ccccc3o2)c1N`, the residual activity stood at 94%.
The same measure, in the same setting: next, `O=C1NC(=O)c2cc(Nc3ccc(F)cc3)c(Nc3ccc(F)cc3)cc21`: 80%.
Turning to `Cc1nc(-c2ccccc2)c(-c2ccncc2)o1`, the residual activity was found to be 90%.
The same measure, in the same setting: the figure for `Cn1cnc2cc3c(Nc4cccc(Br)c4)ncnc3cc21` is 91%; for `CC[n+]1c(/C=C/N(C)c2ccccc2)n(-c2ccccc2)c2ccc(-c3nc4ccccc4s3)cc21` it is 88%.
Same read-out and setting: the figure for `N#C/C(=C(\N)Sc1ccc(N)cc1)c1ccccc1C(F)(F)F` is 83%; for `COc1ccc(C(=O)Nc2sc3c(c2C(N)=O)CCCC3)cc1OC` it is 77%; for `CC(C)n1cnc2/c(=N/c3cccc(Cl)c3)nc(NCCO)[nH]c21` it is 75%.
The same measure, in the same setting: next, `CO[C@H]1[C@@H](OC)C[C@H](C)[C@@H](OC)C2=CC(=O)C=C(NC(=O)/C(C)=C/C=C/[C@H](OC)[C@@H](OC(N)=O)/C(C)=C/[C@@H]1C)C2=O`: 83%.
Turning to `O=C1NC(=O)/C(=C\c2ccc3nccnc3c2)S1`, the residual activity was 78%.
Consider `Cc1ccc(S(=O)(=O)/C=C/C#N)cc1`, for which the residual activity is 90%.
On the same count and under the same terms, next, `O=C1NC(=O)/C(=C/c2ccc3c(c2)OC(F)(F)O3)S1`: 89%; `CCOc1cc2ncnc(Nc3cccc(Br)c3)c2cc1OCC`: 88%.
